Results filed as inconclusive are left out. The source made the active and inactive calls. Rule for the calls: active = hit-call score of the fitted dose curve at least 0.9, where 1 is the maximum; inconclusive = response in the unintended direction; inactive = score below 0.9.
Assay: TOX21_p53_BLA_p3_viability: Viability Assessment in the Tox21 HCT-116 p53 Agonism Beta-lactamase Assay, Phase 3 (AID 2283593);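 note: cells exposed to compound for 16 h before reading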
Method in brief: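 HCT-116 cells (4000/well) rested 5 h at 37C, then got DMSO compounds by pin tool (217-fold dilution) for 16 h at 37C, 5% CO2. After the bla read, CellTiter-Glo was added and luminescence read at 30 min, room temperature.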

**Q.** Which outcome does the source give for `CC[C@@H]([C@H](C)O)n1ncn(-c2ccc(N3CCN(c4ccc(OC[C@@H]5CO[C@@](Cn6cncn6)(c6ccc(F)cc6F)C5)cc4)CC3)cc2)c1=O` here?
**A.** Its outcome is “inactive”.

**Q.** Which outcome does the source give for `O=C(O)CCCC/C=C(\c1ccccc1)c1cccnc1` here?
**A.** Its outcome is “inactive”.

**Q.** Which outcome does the source give for `COc1ccc(CCN(C)CCCC(C#N)(c2cc(OC)c(OC)c(OC)c2)C(C)C)cc1OC` (stereo not given) here?
**A.** Its outcome is “inactive”.

**Q.** Which outcome does the source give for `CCN(O)CC` here?
**A.** Its outcome is “inactive”.

**Q.** For `CCOC(=O)c1cccnc1`, which outcome is on record?
**A.** The outcome was “inactive”.

**Q.** With `CCCCCCCCCCCBr` as the compound, how does the outcome read?
**A.** The outcome was “inactive”.

**Q.** With `CC(C)(C(=O)c1cccnc1)c1cccnc1` as the compound, how does the outcome read?
**A.** Its outcome is “inactive”.

**Q.** With `CN1CCN(C2Cc3ccccc3Sc3ccc(Cl)cc32)CC1` (stereo not given) as the compound, how does the AC50 read?
**A.** Its AC50 is 34.5 µM (active).

**Q.** With `O=S(=O)(O)c1ccc2c(N=Nc3ccc(S(=O)(=O)O)c4ccccc34)c(O)c(S(=O)(=O)O)cc2c1` as the compound, how does the outcome read?
**A.** The outcome was “inactive”.

**Q.** With `CC1(C)S[C@@H]2[C@H](N3C(=O)C(c4ccccc4)NC3(C)C)C(=O)N2[C@H]1C(=O)O` (stereo not given in full) as the compound, how does the outcome read?
**A.** The outcome was “inactive”.

**Q.** Which outcome does the source give for `CO[C@@H]1[C@@H](O[C@@H]2O[C@H](C)[C@@H](O[C@H]3C[C@@](C)(O)[C@@H](O)[C@H](C)O3)[C@H](N(C)C)[C@H]2O)[C@@H](CC=O)C[C@@H](C)[C@@H](O[C@@H]2CC[C@H](N(C)C)[C@@H](C)O2)/C=C/C=C/C[C@@H](C)OC(=O)C[C@H]1OC(C)=O` here?
**A.** The outcome was “inactive”.

**Q.** For `Cc1nc(C)c(C)nc1C`, which outcome is on record?
**A.** The outcome was “inactive”.

**Q.** Which outcome does the source give for `C[C@@H]1C[C@H]2[C@@H]3CCC4=CC(=O)C=C[C@]4(C)[C@@]3(Cl)[C@@H](O)C[C@]2(C)[C@@]1(OC(=O)c1ccco1)C(=O)CCl` here?
**A.** Its outcome is “inactive”.

**Q.** For `CCOC(=O)Cc1ccc(-c2ccccc2)cc1`, which outcome is on record?
**A.** The outcome was “inactive”.

**Q.** Which outcome does the source give for `COCCOC(=O)C1=C(C)NC(C)=C(C(=O)OC(C)C)C1c1cccc([N+](=O)[O-])c1` (stereo not given) here?
**A.** The outcome was “inactive”.
